Assay outcomes as filed in PubChem.
A selection: hits, their analogues and other compounds. The true share with any hit is near 1.5%.
Efflux pump inh: blocks antifungal efflux pumps in multiplex yeast assay | S. cerevisiae Candida pump triplex, Nile Red efflux | inhibition, % at 10 µM | 330,000 compounds, 0.44% hits;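 active means plate passing quality check with inhibition over a set limit, or well fluorescence over plate mean plus 4 SD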;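 further: Nile Red retained in pooled yeast measured as flow cytometry median fluorescence; 0% = buffer negative control and 100% = Enniatin B positive control; higher means more Nile Red kept so more efflux inhibition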
NALP1 inh: NALP1 inhibition; 280,000 compounds, 0.61% hits; inhibition, % at 10 µM; S. cerevisiae NALP1/ASC/caspase-1 growth, X-gal OD620, 72 h; AID 2071; in the data active means inhibition mostly above about 24%, no sharp cut-off; inactive means mostly below about 32%
NLRP3 yeast inh: inhibitors of NALP3 inflammasome in yeast | Yeast reconstituted NLRP3/ASC/caspase-1, beta-gal luminescence, 24 h | inhibition, % at 10 µM | 330,000 compounds, 0.39% hits | AID 2825;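 active means inhibition of 50% or more; inactive means inhibition below 50%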;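 further: plate controls were induced DMSO wells for no effect and uninduced yeast grown without galactose for full effect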
HDAC3 inh: human HDAC3 inhibition; O15379; recombinant HDAC3, fluorogenic peptide/trypsin coupled, fluorescence; inhibition, % at 8.3 µM; 320,000 compounds, 0.15% hits; AID 2718; in the data active means inhibition above about 26%, passing the limit was not always enough; inconclusive means no clear call, values can overlap the other calls
GASC-1 inh: blocks human GASC-1 demethylase activity; Q9H3R0; AID 2099; inhibition, % at 2.35 µM; 330,000 compounds, 0.069% hits; GST-JMJD2C(1-420) H3K9me3 demethylation, DELFIA europium;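 active means more than half of a compound's replicate wells show inhibition beyond 50%, single wells judged on their own value; inconclusive means some, but no more than half, of replicates pass 50% inhibition; inactive means no replicate passes 50% inhibition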;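 further: signal counts dimethyl H3K9 product captured on neutravidin plate; 0% = median of DMSO wells and 100% = 0.3 times that DMSO median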
Target sequence (Q9H3R0 1-420 limits assumed): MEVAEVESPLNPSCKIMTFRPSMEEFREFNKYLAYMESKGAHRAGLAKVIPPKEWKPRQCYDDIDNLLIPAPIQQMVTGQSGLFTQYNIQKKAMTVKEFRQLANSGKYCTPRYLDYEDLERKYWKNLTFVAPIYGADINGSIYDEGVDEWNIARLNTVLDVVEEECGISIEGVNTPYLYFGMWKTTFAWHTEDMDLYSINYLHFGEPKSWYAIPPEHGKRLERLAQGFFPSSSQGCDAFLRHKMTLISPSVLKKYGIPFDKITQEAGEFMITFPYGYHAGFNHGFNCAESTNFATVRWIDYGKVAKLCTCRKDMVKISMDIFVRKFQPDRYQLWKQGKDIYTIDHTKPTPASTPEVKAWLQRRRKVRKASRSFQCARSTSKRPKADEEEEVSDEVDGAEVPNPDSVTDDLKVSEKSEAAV
PolyA inhibitor: blocks polyadenylation in yeast reporter cells. activity score, % at 12 µM. 300,000 compounds, 0.02% hits. S. cerevisiae SKY197-pL101 polyadenylation reporter, beta-gal luminescence; efflux-impaired pdr1/pdr3 knockout yeast; score 100 = 6 SD above DMSO;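 active means lowest replicate activity score at least 50, where 100 means six control SD above control mean; inconclusive means lowest score under 50 but half or more replicates reach 50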;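 further: yeast exposed to compound for 9 h at 30 °C; higher score means more reporter readthrough which indicates perturbed polyadenylation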
Starred values were filed as active, the others as inactive; i = inactive; u = inconclusive; x = not tested or not shown; ! = repeats disagree.

SMILES	Efflux pump inh	NALP1 inh	NLRP3 yeast inh	HDAC3 inh	GASC-1 inh	PolyA inhibitor
COc1ccc(Nc2ncnc3sc(-c4ccccc4)cc23)cc1OC	0	33	6	-1	54*	-24
Cc1cccc(/C(N)=N/OC(=O)C23CC4CC(CC(C4)C2)C3)c1	0	59*	9	4	-12	-5
CS(=O)(=O)N1CCC(Oc2cccc(C(=O)NCCCC3CCCC3)c2)CC1	1	11	20	-1	9	5
CC1(C)CC(=O)C2=C(C1)Nc1ccccc1NC2c1nc2ccccc2[nH]1 (centres undefined)	0	39*	10	1	6	-8
CCOc1ccccc1NC(=S)NC(=O)C1CC1	0	26*	9	-9	-25	-8
Cc1scc(C(=O)N/N=C/c2ccc(Cl)s2)c1C	0	33	13	3	1	-9
O=C(Cc1ccccc1)NCC(=O)Nc1cccc(Cl)c1	0	21	8	-3	i	22
O=c1[nH][nH]c(=S)n1C1CCCCC1	0	10	-12	32*	0	-20
COCCCN1CCN(C2Cc3ccccc3Sc3ccc(Cl)cc32)CC1 (centres undefined)	0	54*	20	5	3	-16
CCCc1cc(=O)[nH]c(SCC(=O)CSc2nc(CCC)cc(=O)[nH]2)n1	0	-43	-17	45*	-6	-4
COC(=O)c1ccc(SCc2cnc(Cl)s2)cc1	0	15	28	-4	-1	-5
CCc1ccc(CCC(=O)Nc2sc3c(c2C#N)CCCC3)o1	0	x	-9	-1	51*	8
CCOC(=O)Nc1cc(C)c(Cl)cc1OC	0	18	5	7	51*	3
COCCNC(=O)COc1coc(CN2CCN(Cc3ccccc3)CC2)cc1=O	0	4	7	2	29	2
CC(CN1C(C)CCCC1C)OC(=O)c1ccc(Cl)cc1Cl (centres undefined)	0	1	12	-8	-6	-16
O=C(/C=C/c1cccc(Br)c1)c1ccc2c(c1)OCO2	0	-2	29	5	-8	-10
CCCCC(CC)CO (centres undefined)	0	x	12	x	x	x
CCOCc1cc(CN2CCCC(CNC(=O)c3ccco3)C2)ccc1OC (centres undefined)	0	16	1	0	4	3
N#Cc1cc([N+](=O)[O-])ccc1NC(=O)COC(=O)CN1C(=O)C2CCCCC2C1=O (centres undefined)	0	x	18	-7	7	x
O=C(CC1SC(N2CCCCC2)=NC1=O)Nc1cccc(C(=O)Nc2ncccc2O)c1 (centres undefined)	0	x	16	65*	7	-17
CC1CC(C)CN(c2nc(N(C)c3ccccc3)nc(N)c2[N+](=O)[O-])C1 (centres undefined)	0	11	33	4	-2	-8
C/C(CC(=O)Nc1ccc(F)cc1F)=N\NC(=O)C(=O)N1CCCCC1	-1	1	2	5	-4	-6
CCCCNC(=S)Nc1ccc([N+](=O)[O-])cc1	0	48	37	-1	5	-6
COc1cccc(C(=O)OCC(=O)NCCCc2ccccc2)c1	0	17	13	8	-12	-20
Cc1cccc(CS(=O)(=O)c2nnc([C@H](Cc3ccccc3)NC(=O)OC(C)(C)C)o2)c1	0	-7	18	61*	-12	-40
SMILES	Efflux pump inh	NALP1 inh	NLRP3 yeast inh	HDAC3 inh	GASC-1 inh	PolyA inhibitor
CCOc1ncccc1C(=O)NCCc1ccc(Cl)cc1	0	25	2	x	-4	16
CN(C)S(=O)(=O)c1cccc(NC(=S)NNC(=O)c2cc3ccccc3cc2O)c1	0	x	-2	3	9	x
Cc1cc(C)nc(NC(=O)/C=C/c2cccs2)c1	0	-4	34	0	0	10
COc1ccc2cnn(-c3ccc(C)cc3)c(=O)c2c1OC	0	64*	20	-1	0	-4
CC(C)=CCOc1c2ccoc2cc2oc(=O)ccc12	0	31	21	-3	u	54*
Cc1ccc(S(=O)(=O)NCC2CCC(C(=O)NCc3ccc4c(c3)OCO4)CC2)cc1 (centres undefined)	0	41*	1	0	4	2
O=C(O)CN1CCc2ccccc2C1	0	32*	-16	-2	25	-11
